Results reported in the supplement of paper PMC6555819.

Columns and labels:
Experiment in all cases: PBM binding z-score (relative to random genomic background probes); higher = stronger binding; sequences stand for … in GC…GCGATTGACAGCGTAGAATGAAGG
[1] = test system: FXR:RXRa (NR concentration 270 nM, RXRa partner concentration 90 nM)
Method in brief: (§1)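 For binding z-scores, the reference was random background probes on custom Agilent 4×180K protein-binding microarrays. These arrays were incubated 1 h with ligand-free nuclear receptor dimers in PBS pH 7.4, 2% milk, 0.02% Triton X-100, 1 mM DTT, 0.2 mg/mL BSA and 0.4 mg/ml salmon testes DNA. Fluorescence was scanned after antibody detection of each partner (one per run) and regression-normalized.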

[2] = test system: LXRa:RXRa (NR concentration 270 nM, RXRa partner concentration 90 nM)
Method in brief: as §1

[3] = test system: LXRa homodimer (NR concentration 270 nM)
Method in brief: as §1

[4] = test system: LXRb:RXRa (NR concentration 270 nM, RXRa partner concentration 90 nM)
Method in brief: as §1

[5] = test system: LXRb homodimer (NR concentration 270 nM)
Method in brief: as §1

[6] = test system: PPARa:RXRa (NR concentration 270 nM, RXRa partner concentration 90 nM)
Method in brief: as §1

[7] = test system: PPARg:RXRa (NR concentration 180 nM, RXRa partner concentration 90 nM)
Method in brief: as §1

[8] = test system: PPARg:RXRa 270nM:90nM, anti-RXR (NR concentration 270 nM, RXRa partner concentration 90 nM)
Method in brief: as §1

[9] = test system: PPARg:RXRa 30nM:10nM, anti-RXR (NR concentration 30 nM, RXRa partner concentration 10 nM)
Method in brief: as §1

[10] = test system: PPARg:RXRa 90nM:30nM, anti-RXR (NR concentration 90 nM, RXRa partner concentration 30 nM)
Method in brief: as §1

CCTACTGGGCCAAAAAGGTCATTCATGCCGATAA
PBM binding z-score [1]: 3.81 | PBM binding z-score [2]: 4.85 | PBM binding z-score [3]: 4.27 | PBM binding z-score [4]: 4.54 | PBM binding z-score [5]: 0.914 | PBM binding z-score [6]: 4.85 | PBM binding z-score [7]: 3.37 | PBM binding z-score [8]: 4.13 | PBM binding z-score [9]: 1.87 | PBM binding z-score [10]: 3.58

ATCTTTAGGTAAGACTCAGTTCAGTGAAGAACGC
PBM binding z-score [1]: 0.459 | PBM binding z-score [2]: 0.502 | PBM binding z-score [3]: 0.392 | PBM binding z-score [4]: 0.259 | PBM binding z-score [5]: 0.931 | PBM binding z-score [6]: 0.478 | PBM binding z-score [7]: 0.122 | PBM binding z-score [8]: 0.267 | PBM binding z-score [9]: 0.146 | PBM binding z-score [10]: 0.0526

CGAACTAGGTCATTGACAGGACAGCGAATAGTAA
PBM binding z-score [1]: 4.04 | PBM binding z-score [2]: 2.83 | PBM binding z-score [3]: 0.577 | PBM binding z-score [4]: 1.84 | PBM binding z-score [5]: -0.147 | PBM binding z-score [6]: 4.83 | PBM binding z-score [7]: 7.35 | PBM binding z-score [8]: 6.29 | PBM binding z-score [9]: 3.94 | PBM binding z-score [10]: 5.75

GCTCGGAGGACAAGGTCAAAGCTTTGTCCGTAGA
PBM binding z-score [1]: 4.6 | PBM binding z-score [2]: 3.98 | PBM binding z-score [3]: 0.466 | PBM binding z-score [4]: 3.14 | PBM binding z-score [5]: 0.0189 | PBM binding z-score [6]: 4.19 | PBM binding z-score [7]: 2.56 | PBM binding z-score [8]: 3.57 | PBM binding z-score [9]: 0.553 | PBM binding z-score [10]: 2.47

TCTCGGAGGACTCGAAGGTCAGAGCTTTCCAGAG
PBM binding z-score [1]: 0.838 | PBM binding z-score [2]: 0.984 | PBM binding z-score [3]: -0.429 | PBM binding z-score [4]: 0.814 | PBM binding z-score [5]: -1.14 | PBM binding z-score [6]: 1.46 | PBM binding z-score [7]: -0.316 | PBM binding z-score [8]: 1.24 | PBM binding z-score [9]: 2 | PBM binding z-score [10]: 1.38

AGGACGAGGGCAATGAGTTGATAGCACGGGTGGC
PBM binding z-score [1]: 0.665 | PBM binding z-score [2]: 0.175 | PBM binding z-score [3]: -0.256 | PBM binding z-score [4]: -0.148 | PBM binding z-score [5]: -0.403 | PBM binding z-score [6]: 0.903 | PBM binding z-score [7]: 1.12 | PBM binding z-score [8]: 0.232 | PBM binding z-score [9]: -0.168 | PBM binding z-score [10]: -0.187

TCTTGTAGATCAAGCAGGTTGAGAAAGCCTGAGT
PBM binding z-score [1]: 0.128 | PBM binding z-score [2]: 0.187 | PBM binding z-score [3]: -0.471 | PBM binding z-score [4]: -0.223 | PBM binding z-score [5]: -0.57 | PBM binding z-score [6]: 0.441 | PBM binding z-score [7]: -0.512 | PBM binding z-score [8]: 0.973 | PBM binding z-score [9]: 2.32 | PBM binding z-score [10]: 1.66

TGAATGAGGTTAAAGATCAGGGATCGTGGCGTCG
PBM binding z-score [1]: 2.72 | PBM binding z-score [2]: 2.32 | PBM binding z-score [3]: -0.45 | PBM binding z-score [4]: 1.43 | PBM binding z-score [5]: 0.3 | PBM binding z-score [6]: 4.23 | PBM binding z-score [7]: 5.54 | PBM binding z-score [8]: 6.39 | PBM binding z-score [9]: 4.69 | PBM binding z-score [10]: 6.83

TTACCAAGGTGGAAGGTCGTTGATGCACGCCTTG
PBM binding z-score [1]: 0.529 | PBM binding z-score [2]: 0.656 | PBM binding z-score [3]: -0.194 | PBM binding z-score [4]: 0.41 | PBM binding z-score [5]: -0.809 | PBM binding z-score [6]: 2.03 | PBM binding z-score [7]: 2.43 | PBM binding z-score [8]: 4.41 | PBM binding z-score [9]: 1.94 | PBM binding z-score [10]: 4.21

CCTACTGGGCCAAGGTCACTGATCAGTCAAAGCA
PBM binding z-score [1]: 3.03 | PBM binding z-score [2]: 2.64 | PBM binding z-score [3]: 0.281 | PBM binding z-score [4]: 2.79 | PBM binding z-score [5]: -0.518 | PBM binding z-score [6]: 4.1 | PBM binding z-score [7]: 4.17 | PBM binding z-score [8]: 4.62 | PBM binding z-score [9]: 2.22 | PBM binding z-score [10]: 3.93

GGAACGATGGCAAGTTGATAGCAGAGTTTGATGG
PBM binding z-score [1]: -0.624 | PBM binding z-score [2]: -0.756 | PBM binding z-score [3]: -0.63 | PBM binding z-score [4]: -0.971 | PBM binding z-score [5]: -1.01 | PBM binding z-score [6]: -0.654 | PBM binding z-score [7]: 0.339 | PBM binding z-score [8]: -0.873 | PBM binding z-score [9]: -0.448 | PBM binding z-score [10]: -0.709

ACAGACAGGTGATGAAGGTAAATCAGGCTATCAT
PBM binding z-score [1]: -0.0911 | PBM binding z-score [2]: -0.136 | PBM binding z-score [3]: -0.0858 | PBM binding z-score [4]: 0.169 | PBM binding z-score [5]: -0.557 | PBM binding z-score [6]: 0.252 | PBM binding z-score [7]: 0.707 | PBM binding z-score [8]: 0.0594 | PBM binding z-score [9]: -0.0828 | PBM binding z-score [10]: -0.0561

CCAGACAGGTAAGAAGGTAACTCAGCCTCGATTA
PBM binding z-score [1]: 0.251 | PBM binding z-score [2]: 0.138 | PBM binding z-score [3]: -0.169 | PBM binding z-score [4]: 0.0955 | PBM binding z-score [5]: -0.296 | PBM binding z-score [6]: 0.0886 | PBM binding z-score [7]: 0.35 | PBM binding z-score [8]: -0.153 | PBM binding z-score [9]: -0.728 | PBM binding z-score [10]: -0.359

TCTTGTAGATCAGCAGGTTAAGATAGCTGGCCAA
PBM binding z-score [1]: -0.0531 | PBM binding z-score [2]: 0.217 | PBM binding z-score [3]: -0.176 | PBM binding z-score [4]: 0.312 | PBM binding z-score [5]: -0.375 | PBM binding z-score [6]: 0.692 | PBM binding z-score [7]: -0.179 | PBM binding z-score [8]: 1.28 | PBM binding z-score [9]: 2.71 | PBM binding z-score [10]: 1.95

CCTACTGGGCCAAAAAGGTTATTGATGCCGATAA
PBM binding z-score [1]: -0.207 | PBM binding z-score [2]: 0.612 | PBM binding z-score [3]: 0.14 | PBM binding z-score [4]: 1.08 | PBM binding z-score [5]: -0.751 | PBM binding z-score [6]: 2.15 | PBM binding z-score [7]: 0.965 | PBM binding z-score [8]: 1.85 | PBM binding z-score [9]: 0.374 | PBM binding z-score [10]: 1.29

ATCTCTAGGTAAAGATATTTCAGTGAATGCAAAT
PBM binding z-score [1]: 0.207 | PBM binding z-score [2]: 0.268 | PBM binding z-score [3]: 0.422 | PBM binding z-score [4]: 0.346 | PBM binding z-score [5]: 0.74 | PBM binding z-score [6]: 0.352 | PBM binding z-score [7]: 0.976 | PBM binding z-score [8]: 0.732 | PBM binding z-score [9]: 0.499 | PBM binding z-score [10]: 0.83

ACAGACAAGTGATGAAGGTAACTCAGGCTATCAT
PBM binding z-score [1]: -0.375 | PBM binding z-score [2]: -0.259 | PBM binding z-score [3]: -0.503 | PBM binding z-score [4]: -0.446 | PBM binding z-score [5]: -0.469 | PBM binding z-score [6]: -0.37 | PBM binding z-score [7]: 0.531 | PBM binding z-score [8]: -0.282 | PBM binding z-score [9]: -0.0857 | PBM binding z-score [10]: -0.2

TCTTGTAGATCTGCAGGTTAAGAAAGCTGGCCAA
PBM binding z-score [1]: 0.0261 | PBM binding z-score [2]: 0.396 | PBM binding z-score [3]: -0.113 | PBM binding z-score [4]: 0.457 | PBM binding z-score [5]: -0.445 | PBM binding z-score [6]: 0.515 | PBM binding z-score [7]: -0.788 | PBM binding z-score [8]: 1.01 | PBM binding z-score [9]: 2.56 | PBM binding z-score [10]: 1.89

CGAACTATGTCATCCAGGACAGTGAATACATTGA
PBM binding z-score [1]: 0.102 | PBM binding z-score [2]: -0.0297 | PBM binding z-score [3]: 0.258 | PBM binding z-score [4]: 0.236 | PBM binding z-score [5]: 0.0323 | PBM binding z-score [6]: 1.01 | PBM binding z-score [7]: 1.11 | PBM binding z-score [8]: 1.06 | PBM binding z-score [9]: 0.663 | PBM binding z-score [10]: 0.773

GCAGACGGGTGAAACGCAGGTAACTCAGGGTGGC
PBM binding z-score [1]: -0.349 | PBM binding z-score [2]: -0.337 | PBM binding z-score [3]: -0.751 | PBM binding z-score [4]: -0.502 | PBM binding z-score [5]: -1.12 | PBM binding z-score [6]: 0.266 | PBM binding z-score [7]: 0.241 | PBM binding z-score [8]: -0.502 | PBM binding z-score [9]: -0.732 | PBM binding z-score [10]: -0.536

CGTCCAAGGTCAATGCTACGTCAGTGAAAGCATT
PBM binding z-score [1]: 6.6 | PBM binding z-score [2]: 4.58 | PBM binding z-score [3]: 0.394 | PBM binding z-score [4]: 3.37 | PBM binding z-score [5]: 0.412 | PBM binding z-score [6]: 4.89 | PBM binding z-score [7]: 3.32 | PBM binding z-score [8]: 4.18 | PBM binding z-score [9]: 1.44 | PBM binding z-score [10]: 3.3

TGCCAAAGTTCAAAGGTAACGTAAGTATCCACAC
PBM binding z-score [1]: 7.28 | PBM binding z-score [2]: 6.4 | PBM binding z-score [3]: 4.65 | PBM binding z-score [4]: 4.85 | PBM binding z-score [5]: 1.81 | PBM binding z-score [6]: 5.9 | PBM binding z-score [7]: 7.61 | PBM binding z-score [8]: 7.16 | PBM binding z-score [9]: 4.42 | PBM binding z-score [10]: 6.78

AGTCAAAGTTCATCTAGGTTACGTAAGATATGCT
PBM binding z-score [1]: 6.68 | PBM binding z-score [2]: 6.16 | PBM binding z-score [3]: 6.06 | PBM binding z-score [4]: 3.95 | PBM binding z-score [5]: 2.11 | PBM binding z-score [6]: 4.96 | PBM binding z-score [7]: 6.9 | PBM binding z-score [8]: 6.6 | PBM binding z-score [9]: 4.02 | PBM binding z-score [10]: 5.95
